Assay outcomes (PubChem BioAssay)
MCF10A rerep: A quantitative high throughput screen for small molecules that induce DNA re-replication in MCF 10a normal breast cells | 350,000 compounds, 2.9% hits | Potency, µM (highest dose often 46.1 µM), without a hit: at the highest dose activity, positive = re-replication, most hits filed as activators | MCF 10A DNA re-replication, Hoechst nuclear intensity, 48 h | AID 624296, 2012; note: % of control where 0% means no effect; nearly all actives have a fitted effect of over 50% in size
TSG101-PTAP inh: qHTS Assay for Iinhibitors of HIV-1 Budding by Blocking the Interaction of PTAP/TSG101; Tumor susceptibility gene 101 protein (Homo sapiens), Q99816; Fluorescence polarization, FITC-PTAP peptide / Tsg101 binding; Potency, µM (titrated, usually from 115 µM), without a hit: top-dose activity change, negative = inhibition, most hits filed as inhibitors; 340,000 tested, under 10 active; active = well fitted inhibition curve with a large enough effect in the main read-out, with a control signal flat, not every such curve was filed as active; inconclusive = small, poorly fitted or top-dose-only effect, or effect the other way, or a change in a side signal; inactive = no such curve, though single readings can be large or run the other way; note: % of control where 0% means no effect
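Compounds were pin-transferred onto Tsg101 binding domain (10 uM final) in HEPES pH 7.5 buffer, then FITC-PTAP peptide was added at 50 nM final. After 20 min at RT, polarization reported peptide displacement across a qHTS concentration series.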
SW480 rerep: A quantitative high throughput screen for small molecules that induce DNA re-replication in SW480 colon adenocarcinoma cells; SW480 DNA re-replication, Hoechst DNA content imaging, 48 h; Potency, µM (series often up to 46.1 µM), for the others: at the top dose re-replication activation, hits mostly activators; 340,000 compounds, 1.8% hits; note: % of control where 0% means no effect; nearly all actives have a fitted effect of over 55% in size
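Readout is total intensity of Hoechst-stained nuclei, excited at 405 nm and collected at 500-530 nm. Compound treatment lasted 48 hr at 37 C in 5% CO2 before staining.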
KB-V1 MDR tox: qHTS assay for MDR1-selective chemotherapeutics: Primary screen using the drug-selected MDR subline cells KB-V1; Potency, µM (doses to about 46.1 µM), most hits filed as cytotoxic; KB-V1 MDR cells viability, CellTiter-Glo, 72 h; 400,000 compounds, 3.4% hits; note: % is set by controls: 0 for no effect and ±100 for the full control effect; nearly all actives have a fitted effect of over 60% in size
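KB-V1, DMEM (no phenol red) + 10% FBS; cpd pin-transferred, titration series; 72 h, 37 degrees C; CellTiter-Glo, luminescence. Data normalized, curve-fit.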
KB-3-1 cytotox: qHTS assay for MDR1-selective chemotherapeutics: Primary screen using the parental adenocarcinoma cell KB-3-1; AID 1347075, 2019; 400,000 compounds, 1.4% hits; Potency, µM (doses to about 46.1 µM), usual class: cytotoxic; KB-3-1 viability, CellTiter-Glo ATP luminescence, 72 h; note: % is set by controls: 0 for no effect and ±100 for the full control effect; nearly all actives have a fitted effect of over 60% in size
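Viability of parental KB-3-1 cells, measured by CellTiter-Glo luminescence, followed a 72 h incubation at 37 °C with pinned compounds in phenol-red-free DMEM containing 10% FBS.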
RGS4 inh: Inhibitors of Regulator of G Protein Signaling (RGS) 4: qHTS; Regulator of G-protein signaling 4 (Homo sapiens), P49798; Transcreener GDP fluorescence polarization, RGS4-accelerated GTP hydrolysis; Potency, µM (highest dose often 114 µM), without a hit: top-dose activity change, negative = inhibition, actives largely listed as inhibitors; 390,000 compounds, 0.039% hits; note: % is set by controls: 0 for no effect and ±100 for the full control effect; nearly all actives have a fitted effect of over 75% in size
Target sequence (P49798 whole entry, looked up): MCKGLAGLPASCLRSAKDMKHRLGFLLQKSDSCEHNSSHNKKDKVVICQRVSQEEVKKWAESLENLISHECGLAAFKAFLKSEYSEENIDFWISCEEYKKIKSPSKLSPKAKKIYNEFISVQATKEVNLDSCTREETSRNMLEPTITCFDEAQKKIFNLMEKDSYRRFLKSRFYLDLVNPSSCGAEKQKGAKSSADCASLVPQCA
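MLSMR compounds (23 nl, pin-transferred) preincubated 10 min at room temperature with a 500nM (2x) first reagent, then RGS4 at 900nM (2x) plus Transcreener GDP mix added; fluorescence polarization (620/688 nm) read before and after 90 min at 30 °C.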
An asterisk follows results filed as active; i = inactive; ? = inconclusive; . = no result given; [ ] = remark or other dose. Rows were chosen to be rich in hits. Some 6.6% of all compounds tested hit in one or more screens of this group. Unless noted, calls come from the whole dose curve; as a rule, active = well fitted curve in the direction sought with a large enough effect; inconclusive = small, poorly fitted or top-dose-only effect, or another doubt; inactive = no such curve, though single readings can be large; an effect the other way counts as inactive or inconclusive. Potency is the fitted concentration of half-maximal effect.

SMILES	MCF10A rerep	TSG101-PTAP inh	SW480 rerep	KB-V1 MDR tox	KB-3-1 cytotox	RGS4 inh
CCN(C(=O)COC(=O)c1c(C)nn(-c2ccccc2)c1C)C1CCS(=O)(=O)C1 (configuration not stated)	-17.1%	-0.6%	2.8%	i	i	-1.7%
COC(=O)[C@@]12C[C@@H](CC(=O)NCCC(C)C)C(=O)N(Cc3cccc4ccccc34)C1=CCC(C)(C)C2	.	.	.	20.6µM*	20.6µM*	.
CCCS(=O)(=O)N1CC(=O)N(c2cc(C)cc(C)c2)C(C)(C(=O)NC2CCCCCC2)C1 (configuration not stated)	.	.	.	i	i	1.0%
CCOc1cccc2sc(N(Cc3cccnc3)C(=O)C3CCCCC3)nc12	.	.	.	i	i	-22.8%
CCOC(=O)c1cc2c(=O)n3ccccc3nc2n(Cc2ccco2)c1=NC(=O)c1cccnc1	?	-12.0%	6.51µM*	i	i	?
CCCCC(=O)Nc1cccc(-c2nnc(-c3ccccc3)o2)c1	-10.7%	-5.3%	-6.9%	18.4µM*	i	-12.7%
COc1ccccc1-c1cc(C(=O)NCc2ccccc2)no1	13.7%	-10.3%	2.6%	i	i	?
COc1ccccc1/C=C/C1(C(=O)NC2CCCC2)CC(=O)N1c1ccccc1 (configuration not stated)	9.2µM*	-2.6%	7.31µM*	3.66µM*	3.66µM*	14.2%
O=c1[nH]c(-c2ccccn2)nc(C(F)(F)F)c1Br	18.4µM*	-5.0%	10.3µM*	i	?	2.3%
c1ccc(CN2CCN(c3ncnc4c3[nH]c3ccccc34)CC2)cc1	20.6µM*	0.0%	1.2%	2.59µM*	18.4µM*	-17.2%
c1cncc(Nc2nc(-c3ccncc3)cs2)c1	?	-4.8%	?	i	i	-12.7%
c1ccc(CSc2nnc(C3CCNCC3)o2)cc1	.	.	.	i	i	-8.7%
O=C(NCc1c(Cl)cccc1Oc1ccccc1)c1ccccc1	?	-3.3%	-50.6%	11.6µM*	i	-9.5%
Cc1ccc(N(CCC(=O)O)S(=O)(=O)c2ccccc2)cc1	2.7%	-1.1%	-1.7%	i	i	17.6%
O=C(CC(NC(=O)c1ccccc1)c1ccccc1)OCc1nc(-c2cccc(Cl)c2)no1 (configuration not stated)	.	.	.	i	?	.
CCc1ccc2occ(CC(=O)Nc3ccc(OC)c(Cl)c3)c2c1	.	.	.	.	.	20.2%
COc1ccc(NC(=O)CCc2nnc3n(Cc4ccccc4Cl)c(=O)c4ccccc4n23)cc1	.	.	.	.	.	9.7%
Cc1cccc(NC(=O)c2nc[nH]c2C(=O)N[C@@H](CC(C)C)C(=O)OC(C)(C)C)c1	?	-5.7%	27.7%[9.22 µM]	?	11.6µM*	2.7%
Cn1nnc2c(NCc3ccco3)ncnc21	.	.	.	i	i	.
CCCCc1ccc(/C(C)=N/Nc2cc(N3CCOCC3)nc(C)n2)cc1	20.6µM*	2.3%	?	?	i	1.3%
COC(=O)c1sccc1S(=O)(=O)N1CCN(c2cccc(C)c2)C(C)C1 (configuration not stated)	.	.	.	i	i	-8.6%
COc1ccc(C2C3=C(CC(C)(C)CC3=O)Oc3ncn(Cc4ccccc4)c(=N)c32)cc1 (configuration not stated)	16.4µM*	-3.4%	?	3.26µM*	i	-11.7%
